The entries come from a sample that favours hits as a whole.
TTR transcr act = activators of transthyretin transcription | hit rate 1.3% among 92,000 | SH-SY5Y TTR promoter Gaussia luciferase, luminescence; 100% = recombinant luciferase protein wells | activation, % at 16.7 µM;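 active means activation above the mean of all tested compounds plus 3 SD, cut at about 9.5% in these data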;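 further: cells exposed to compounds for one day before reading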
TTR inh HuH7 = HuH7 TTR transcription inhibition, counter-screen | shares compounds with TTR transcr act | HuH7 TTR promoter-Gaussia luciferase reporter, luminescence | inhibition, % at 16.7 µM | hit rate 4% among 1,100 | AID 1117279;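 active means average inhibition above the solvent-only control wells' mean plus 3 SD, cut at about 15% in these data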;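 further: inhibitors lower well luminescence so higher value means more inhibition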
TTR up confirm = confirmation of human transthyretin transcription activators; shares compounds with TTR transcr act; SHSY5Y TTR promoter Gaussia luciferase, luminescence; 100% = purified Lucia enzyme wells, no cells; activation, % at 16.7 µM; 1,100 tested, under 10 active;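 active means mean activation above a set limit taken from the earlier primary screen, cut at about 11% in these data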
Numbers stand for hits; i = inactive.

SMILES	TTR transcr act	others
COc1ccc(CCn2c(C)cc(C(=O)CSc3nnnn3-c3ccccc3)c2C)cc1OC	i
CCn1c(SCC(=O)Nc2ccc(C)cc2)nnc1-c1ccccn1	i
COC(=O)C(C)N1C(=O)S/C(=C\c2cc(C)n(-c3ccccn3)c2C)C1=O (configuration not stated)	i
CC(=O)NC1(c2ccccc2)CCN(C(=O)N2CCOCC2)CC1	i
O=C(c1ccc2c(=O)n(-c3ccccc3)c(=S)[nH]c2c1)N1CCCCC1	i
Cc1ccc(NC(=O)CC2SC(=NC3CCCCC3)NC2=O)cc1 (configuration not stated)	i
CC(=O)Nc1ccc(NC(=O)c2ccccc2Sc2ccc([N+](=O)[O-])cc2Cl)cc1	i
COc1ccc(C(=O)O)c(O)c1	i
CCC(=O)Nc1cc(C)c(NC(=O)C23CC4CC(CC(C4)C2)C3)cn1	9.9	TTR inh HuH7=i;TTR up confirm=i
Nc1nnc(CCS(=O)(=O)c2cc(Cl)ccc2Cl)s1	23	TTR inh HuH7=i;TTR up confirm=i
CCOC(=O)C(=O)NNc1ccccc1C	i
CC(C)C[C@H]1CNC(=S)N1CC1CCCN1C[C@H](CC(C)C)N1C[C@H](Cc2ccc(O)cc2)N(CC2CCCCC2)C1=S (some centres not stated)	i
Cc1ccc(C(C(=O)NC2CCCC2)N(Cc2cccnc2)C(=O)c2snc(C(N)=O)c2N)o1 (configuration not stated)	i
Cc1ccc2cccc(OCC(=O)N(C)CC(=O)Nc3ccc(F)cc3)c2n1	i
CN(C)c1ccc(C(C(=O)NC2CCCC2)N(C(=O)c2ccco2)C2CC2)cc1 (configuration not stated)	i
COc1cc(/C=C(/C#N)C(=O)NC(C)c2ccccc2)cc(OC)c1O (configuration not stated)	i
COc1cc(C(N)=O)cc(Cl)c1OC	i
O=c1[nH]n(-c2ccc(Cl)cc2)c2ncccc12	14	TTR inh HuH7=i;TTR up confirm=i
CCCC(=O)OCC(=O)Nc1ccccc1C#N	i
CCOc1cc(/C=N/OC(C)=O)ccc1OCc1ccccc1	i
C/C(=N\NC(=O)C(N)=O)c1cccc([N+](=O)[O-])c1	i
Cc1cc(C)c(-c2c(O)c3cccnc3n(C)c2=O)c(C)c1	10.5	TTR inh HuH7=i;TTR up confirm=i
CCN(CC)S(=O)(=O)c1ccc(Cc2ncc(C(F)(F)F)cc2Cl)s1	9.9	TTR inh HuH7=i;TTR up confirm=i
CN(C)/C=C(\c1cnc(Cl)s1)S(=O)(=O)c1ccccc1	i
CCc1cc2c(=O)c(-c3cscn3)coc2c(CN(C)C)c1O	i
SMILES	TTR transcr act	others
CCCOc1ccc(C2C(C(=O)/C=C/c3ccco3)=C(O)C(=O)N2CCN2CCOCC2)cc1OC (configuration not stated)	i
O=[N+]([O-])c1ccc(NN=C2CCCCC2)c([N+](=O)[O-])c1	i
NC(=O)c1nsc(C(=O)N(Cc2cccnc2)C(C(=O)NC2CCCC2)c2ccc(F)cc2)c1N (configuration not stated)	i
CCN(CC)S(=O)(=O)c1ccc(N2CCOCC2)c(NC(=O)Cc2ccc(Cl)cc2)c1	i
CCOc1ccc(C2NC(=O)c3ccccc3O2)cc1OCC (configuration not stated)	i
CC1O[C@@H](O[C@H](C)CC[C@@H](C)O[C@H]2OC(C)[C@@H](O)C[C@H]2O)C(O)C[C@H]1O (some centres not stated)	14.3	TTR inh HuH7=i;TTR up confirm=i
O=C1CCCN2N=C(SCC(=O)Nc3nccs3)SC2=N1	i
COc1cccc(C2C(C#N)=C(N)Oc3cc(C)n(Cc4ccccn4)c(=O)c32)c1OC (configuration not stated)	i
C[C@@H]1CN([C@@H](C)CO)C(=O)c2cccc(NS(C)(=O)=O)c2O[C@H]1CN(C)Cc1ccc(Oc2ccccc2)cc1	18.5	TTR inh HuH7=i;TTR up confirm=i
CC(C)NC(=O)COC(=O)c1ccccc1Oc1ccccc1	i
Cc1nc(C(=O)Nc2cccc(Cl)c2)nn1-c1cc(OC(C)C)c(Cl)cc1Cl	i
COc1ccccc1/C=C\C=N\n1c(C2CCCCC2)n[nH]c1=S	i
COc1ccc(C2CC(=O)Nc3cc(OC)c(OC)cc32)cc1 (configuration not stated)	i
Cc1cccc(OCCCC(=O)Nc2ccc(N(C)C)cc2)c1	i
COc1ccccc1N(C(=O)c1snc(C(N)=O)c1N)C(C(=O)NCCC(C)C)c1ccco1 (configuration not stated)	i
Cc1nc(Cc2nnc(SCC(=O)N3CCN(c4ccc(O)cc4)CC3)o2)cs1	i
NC(=O)CC(NC(=O)c1cccc(Br)c1)c1ccc(N2CCC(N3CCCC3)CC2)c([N+](=O)[O-])c1 (configuration not stated)	i
COc1ccccc1CN(Cc1nc2ccccc2c(=O)[nH]1)S(=O)(=O)c1ccc(C)cc1	i
Cn1cccc1C(=O)NC(=O)COC(=O)C12CC3CC(CC(O)(C3)C1)C2	11	TTR inh HuH7=i;TTR up confirm=i
CC(C)c1ccc(NC(=O)COC(=O)COc2ccccc2)cc1	10	TTR inh HuH7=i;TTR up confirm=i
CN1CCN(NC(=O)NC2CCCCC2)CC1	i
CCOC(=O)C1=C(C)NC2=C(C(=O)C(C(=O)OCC)C(c3ccccc3OC)C2)C1c1ccccn1 (configuration not stated)	i
CC(C)(C)NC(=O)c1nn(Cc2ccccc2)c(=O)c2ccccc12	10.2	TTR inh HuH7=i;TTR up confirm=i
COc1ccc(C2C(C(=O)OC3CCCCC3)=C(C)Nc3nnnn32)c(OC)c1OC (configuration not stated)	i
CN(C)CC#Cc1cncc(C(=O)NNC(=O)Nc2ccc(Cl)cc2)c1	10	TTR inh HuH7=i;TTR up confirm=i
SMILES	TTR transcr act	others
Cc1nc2sc(C(c3ccc(Cl)cc3)N3CCOCC3)c(O)n2n1 (configuration not stated)	i
CCOC(=O)C1CCCN(c2ncnc3c2cnn3-c2cccc(C)c2)C1 (configuration not stated)	i
COc1ccc(S(=O)(=O)Nc2ccc(C)cn2)cc1	14	TTR inh HuH7=i;TTR up confirm=i
Cc1cc(C)c2nc(NC(=O)c3ccc4c(=O)n5c(nc4c3)CCCCC5)sc2c1	i
CC(=O)c1ccccc1C(=O)N1CCCC(CCC(=O)N2CCN(c3ccccn3)CC2)C1 (configuration not stated)	i
COC(=O)c1c(NC(=O)Cc2ccccc2)sc2c1C(C(=O)OC)CC2 (configuration not stated)	i
COCCN(CC(=O)Nc1cccc(C)c1C)C(=O)Cc1cccs1	i
COc1ccc(C)cc1NC(=O)C(Sc1nncn1C)c1ccccc1 (configuration not stated)	i
CCCCn1c(O)c(N=Nc2ccccc2O)c2ccccc21	i
C=CC1CN2CCC1CC2C(O)c1ccnc2ccc(OC)cc12 (configuration not stated)	13	TTR inh HuH7=i;TTR up confirm=i
COc1ccc(-c2ccc(CN3C(CC(C)C)C(=O)N(Cc4cn(Cc5ccco5)nn4)CCS3(=O)=O)cc2)cc1OC (configuration not stated)	i
O=C(CSc1ncnc2nc[nH]c12)c1ccc([N+](=O)[O-])cc1	29	TTR inh HuH7=i;TTR up confirm=i
COC(=O)c1ccc2c(c1)C(C)(C)C(/C=C/c1ccccc1O)=[N+]2C	i
O=C(COC(=O)c1ccc(O)cc1)Nc1ccc(N2CCCCC2)cc1	i
CC(=O)Nc1ccccc1C(=O)C(=O)Nc1cccc(C(=O)NCc2ccc(C)cc2)c1	i
CCN(CC)C(=O)OCc1c(-c2ccccc2)ncc2ccccc12	i
CC(CCc1ccccn1)(CCc1ccccn1)C(=O)c1ccccc1	i
CCN1CCN(Cc2ccc(NC(=O)c3ccc(C)c(NC(=O)c4cc(-c5ccc(Br)cc5)n[nH]4)c3)cc2C(F)(F)F)CC1	i
CCOC(OCC)P(=O)(CNC(c1ccccc1)(c1ccccc1)c1ccccc1)OCC (configuration not stated)	i
